Assay results taken from PubChem BioAssay AID743279 (National Center for Advancing Translational Sciences (NCATS), 2014).
The whole screen tested about 360,000 compounds, of which about 17,000 (4.7%) were called active. Roughly 5% stayed inconclusive and do not appear here. This excerpt belongs to a sample that is enriched for actives. Unmarked numbers belong to inactive results. No stated cut-off is given here; in the data, active means activity change below about -50%; inconclusive means mostly about -30% to -49%; inactive means weaker than that.

Test: qHTS for Inhibitors of Inflammasome Signaling: IL-1-beta AlphaLISA Primary Screen
Details: THP-1 LPS/ATP IL-1B secretion, 16 h; at 57.5 µM, active compounds read low
Summary of the method: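 THP-1 cells pretreated 1 hr with compounds (up to 57.5 uM final), then stimulated with LPS (250 ng/mL final) plus ATP (1.25 mM final); secreted IL-1B measured by AlphaLISA after 16 hr, decreased signal indicating inhibition.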
On the % scale 0 is the no-effect control and ±100 the full control effect.

Row | Compound | activity change
1 | O=C(CSCc1ccccc1)Nc1ccccc1 | 0.36%
2 | O=S1(=O)CC(N2CCC(Cc3ccccc3)CC2)CN1Cc1ccccc1 (centres undefined) | 21.9%
3 | COc1cccc(OCc2cc(C(=O)N3CCN(C(=O)c4ccco4)CC3)no2)c1 | 6.56%
4 | CCOC(=O)c1cc(C)nc(S(C)(=O)=O)c1C#N | -106% (active)
5 | COc1ccc(-c2ccc3c(c2)[C@@H]2C[C@H](N(C)S(=O)(=O)c4ccccc4)[C@H]([C@H](C)O)C(=O)N2CC3)cc1 | -14.6%
6 | Cc1ccc(-c2ccc(C3=CC(=O)CC(C)(C)C3=O)cc2)cc1 | -18.9%
7 | Nn1c(SCC(=O)Nc2nccs2)nncc1=O | 9.24%
8 | CCCCn1c(CCCNC(=O)CC)nc2ccccc21 | 36.3%
9 | O=C1C2C3C=CC(C4CC34)C2C(=O)N1/N=C/c1ccc(-c2ccccc2[N+](=O)[O-])o1 (centres undefined) | 5.29%
10 | CC1=CC(C)(C)Nc2ccc(OC(=O)C(Cc3ccccc3)N3C(=O)C4CCCCC4C3=O)cc21 (centres undefined) | -94.7% (active)
11 | CN(C)c1nc(=Nc2cccc(Cl)c2)ss1 | -9.51%
12 | Cc1ccc(C)c(OCCC(=O)OCC(=O)N2CCN(c3ccccc3)CC2)c1 | -2.33%
13 | O=C(NCC(O)c1ccc([N+](=O)[O-])cc1)C1CCCCC1 (centres undefined) | -13.9%
14 | CC(C)c1cccc(-c2csc(C(O)c3ccccc3)n2)c1 (centres undefined) | 43.6%
15 | CO[C@@H]1CN(C)C(=O)c2cc(NC(=O)Nc3cc(F)ccc3F)ccc2OC[C@H](C)N(C(=O)c2ccccn2)C[C@@H]1C | 11%
16 | COc1ccc(C2Nc3ccccc3C(=O)N2c2ccc(F)cc2)cc1Cn1nnc2ccccc21 (centres undefined) | -12.7%
17 | CCOC(=O)[C@]12CCC=C1N(Cc1cccc3ccccc13)C(=O)[C@H](CC(=O)NCc1cccc(C(F)(F)F)c1)C2 | -21.1%
18 | COc1cc(NC(=O)Nc2ccc(C)cc2)cc([N+](=O)[O-])c1 | -21%
19 | N=c1oc2ccccc2cc1C(=O)NCc1ccccc1 | -22.4%
20 | O=C(COC(=O)CN1C(=O)C2CCCCC2C1=O)Nc1ccc(F)c(F)c1F (centres undefined) | 4.41%
21 | C(#CCN1CCOCC1)CCCN1CCOCC1 | 26%
22 | CCCN1CCn2c3c(c4cc(Br)ccc42)CCCC31 (centres undefined) | 42.1%
23 | COc1ccc(OCCCCN2CCC(C)CC2)cc1 | -29.3%

Row | Compound | activity change
24 | COc1ccc(NC(=O)c2sc(=O)n(Cc3ccc(S(=O)(=O)N(C)C)cc3)c2C)cc1 | 6.5%
25 | N#CCSc1nc2c(c(=O)n1Cc1ccccc1)C1(CCCC1)Cc1ccccc1-2 | 4.25%
26 | COc1ccc(NC(=O)C(=O)NCC(=O)Nc2cccc(C(F)(F)F)c2)cc1 | 10.7%
27 | COc1ccc(S(=O)(=O)N2CCC(C(=O)NCCC(=O)Nc3ccccc3OC)CC2)cc1 | 2.12%
28 | COc1ccc(NS(=O)(=O)c2cccc(C(=O)NCCc3ccc(S(N)(=O)=O)cc3)c2)cc1 | 6.56%
29 | Cc1ccc(F)c(S(=O)(=O)NC(=O)C2(C)CCN2C(=O)c2ccco2)c1 (centres undefined) | 24%
30 | c1ccc(C(=NNc2nc3ccccc3s2)c2ccccn2)cc1 | -21.7%
31 | COc1cccc(-n2cc3c(c2-c2ccccc2)c(=O)n(C)c(=O)n3C)c1 | 18.5%
32 | O=C1CC(c2ccccc2)=NN1c1ccc([N+](=O)[O-])cc1 | -62.7% (active)
33 | CCN(C(=O)CSc1nnc2ccccn12)C1CCS(=O)(=O)C1 (centres undefined) | -2.9%
34 | Cc1[nH]c2ccccc2c1C(=O)COC(=O)c1c(-c2ccccc2)noc1C | -59.9% (active)
35 | CN(C)CCNC(=O)c1cccc(-c2cnc3c(NC=O)cc(-c4cccc(C(F)(F)F)c4)cn23)c1 | -107% (active)
36 | COc1ccc(C(O)(C2CCCCC2)C(CN2CCCC2)c2ccccc2)cc1 (centres undefined) | -54.5% (active)
37 | CCOC(=O)N(Cc1ccccc1)C1CC1 | 8.58%
38 | COc1ccccc1CNC(=O)CCCN1C(=O)NC2(CCCC2)C1=O | 10.6%
39 | COc1ccc(C(=O)NCC(c2ccco2)N2CCc3ccccc32)cc1OC (centres undefined) | -0.703%
40 | O=C(CSc1nc2nccnc2c(=O)n1Cc1cccs1)Nc1ccccc1F | 2.93%
41 | CCOc1cc(C=NNC(=O)CCCC(=O)NN=Cc2ccc(O)c(OCC)c2)ccc1O | 0%
42 | COC(=O)Cc1ccc(OC2(C)CCN(Cc3ccc4c(c3)OCCO4)C2)cc1 (centres undefined) | 12.5%
43 | CCOc1cc(/C=C2\SC(N3CCCC(C)C3)=NC2=O)ccc1O (centres undefined) | -57.3% (active)
44 | CN(c1ccccc1)S(=O)(=O)c1cccc(NC(=O)Cc2c(F)cccc2Cl)c1 | 0%
45 | Cc1ccccc1-c1csc(C(O)c2cccc(Cl)c2)n1 (centres undefined) | -11.7%
46 | Cc1ccc(CC(=O)Nc2ccc(OC(F)F)c(Cl)c2)cc1C | 2.16%

Row | Compound | activity change
47 | Cc1cccc(CN2CCN(C3CN(Cc4ccccc4)S(=O)(=O)C3)CC2)c1 (centres undefined) | 5.62%
48 | COCCCN1C(=O)C(CC(=O)NCc2cccs2)CC(C(=O)N2CCOCC2)=C1C (centres undefined) | -1.75%
49 | CCCCCc1c(Cc2ccccc2)ncn1CCc1ccccc1OC | -55.8% (active)
50 | CCc1cc(-c2nnn(CCC3COCCO3)c2CC)ccc1-c1cn(Cc2ccc3ccccc3c2)nn1 (centres undefined) | 52.6%
51 | O=C1OCCOC2CCCc3oc(-c4ccccc4)c1c32 (centres undefined) | 10.6%
52 | O=[N+]([O-])c1ccc(N2CCOCC2)cc1 | -12%
53 | COc1cc(OC)cc(C2=Cc3ccccc3C(CC(=O)c3ccco3)N2c2ccc(-c3cnc(OC)nc3)cc2)c1 (centres undefined) | 3.59%
54 | Cc1cc(C)n(CC(=O)Nc2ccc([N+](=O)[O-])cc2)n1 | 15.4%
55 | Cc1nc(-c2ccccc2)sc1C(=O)/C=C/N(C)C | -11.9%
56 | Cc1noc(C)c1/C=N/Nc1ccc2ccccc2n1 | -70.6% (active)
57 | Cc1ccc(C)c(NC(=O)c2cc(-c3cc(C)cc(C)c3O)n[nH]2)c1 | -93.5% (active)
58 | CC1(C)CC(N2CCN(C(c3ccccc3)c3ccccc3)CC2)=CC(=[N+]2CCCCC2)C1 | -71.2% (active)
59 | CCCCN1Cc2c(nc3cc(-c4ccccc4)[nH]n3c2=O)C1=O | 13%
60 | CCOC(=O)C1=CC[C@@H](c2ccccc2)N(S(=O)(=O)c2ccc(C)cc2)[C@H]1c1ccc(CC)cc1 | 52.6%
61 | Cc1ccc(CN(C)C[C@@H]2OCc3cnnn3CCCC(=O)N([C@@H](C)CO)C[C@H]2C)cc1 | 13.2%
62 | CCc1ccc(-c2nn(-c3ccccc3C)cc2C(=O)N2CCN(C3CCS(=O)(=O)C3)CC2)cc1 (centres undefined) | 16.7%
63 | O=C(c1cc(COc2ccc(F)c(F)c2)on1)N1CCOCC1 | -28.7%
64 | Cc1coc2c(O)cc3c(c12)OC1(N2CCCCC2)C(=O)NCCCC31 (centres undefined) | -99.3% (active)
65 | CC1(C(=O)Nc2cccnc2)Cc2c(-c3ccccc3)ccnc2O1 (centres undefined) | -18%
66 | CCN(CC)S(=O)(=O)c1ccc(N2CCCC2)c(NC(=O)c2ccc([N+](=O)[O-])o2)c1 | -86.5% (active)
67 | COc1ccc(NC(=O)C2(C)Cc3c(-c4cccc(NC(C)=O)c4)ccnc3O2)cc1OC (centres undefined) | -4.57%
68 | O=C(CSc1ncnc2sccc12)N1CCN(C(=O)c2cccs2)CC1 | -0.616%
69 | Cc1sc2ccccc2c1CNC[C@H]1O[C@@H](n2ccc(=O)[nH]c2=O)[C@H](O)[C@@H]1O | -9.54%

Row | Compound | activity change
70 | CC(C)NC(=O)/C(C#N)=C\c1ccc(N(C)C)c(Br)c1 | -7.21%
71 | O=C(NCCCn1ccnc1)c1ccccc1F | 8.56%
72 | Clc1ccc(Nc2ccc3ccccc3n2)cc1 | -15.6%
73 | Cc1ccccc1C(OCC(O)CN1CCCCC1CCO)c1ccccc1 (centres undefined) | -10.1%
74 | CCOC(=O)COc1nc(C)cc(C(F)(F)F)c1C#N | -4.72%
75 | C/C(=N\NC(=O)NC1CCCCC1)c1ccc(OC(F)F)cc1OC(F)F | -80.5% (active)
76 | COc1ccc(OC)c(C2C3=C(N=c4s/c(=C\c5cccc(O)c5)c(=O)n42)c2ccccc2CC3)c1 (centres undefined) | -55.4% (active)
77 | O=C(CN1C(=O)NC2(CCCCCC2)C1=O)NCc1ccc(F)cc1 | -13.3%
78 | Cc1cc(C(=O)N/N=C\C(Br)=C\c2ccccc2)c(C)o1 | -99% (active)
79 | Cc1ccc(-c2csc(NC(=O)Cn3[nH]c(=O)c4ccccc4c3=O)n2)cc1 | 10.3%
80 | CC(=O)NN=C(C)c1ccc(NC(=O)C2CC2)cc1 | -22.8%
81 | O=C1NC[C@H](Cc2ccc(O)cc2)N(C[C@@H]2CCCN2C[C@H](Cc2ccccc2)N2C[C@H](Cc3ccccc3)N(CC3CCCCC3)C(=O)C2=O)C1=O | -15.5%
82 | O=c1c2c(nc3cc(-c4cccc(Cl)c4)[nH]n13)CCCC2 | -102% (active)
83 | CCCCn1c(N)c(N(CCOC)C(=O)c2sc3ccccc3c2Cl)c(=O)[nH]c1=O | -21.6%
84 | O=C1OCC2=C1C(c1ccc(Cl)cc1)c1cc3c(cc1O2)OCO3 (centres undefined) | -0.909%
85 | O=C1Nc2ccccc2NC(c2ccc3c(c2)OCO3)=C1N(Cc1ccc(F)cc1)C(=O)c1ccco1 | -23.7%
86 | O=C(Nc1ccc(S(=O)(=O)N2CCOCC2)cc1)C1CCN(S(=O)(=O)c2ccc(Cl)cc2)CC1 | -6.97%
87 | Cc1ccc(F)c(S(=O)(=O)NC(=O)C2(C)CCN2C(=O)CCc2cccs2)c1 (centres undefined) | 0.428%
88 | C[C@]12CCC(=O)C=C1C=CC1C2CC[C@@]2(C)C1CC[C@@]21CCC(=O)O1 (some centres undefined) | -21.4%
89 | COc1cccc(-c2cc3nc4c(c(N5CCC6(CC5)OCCO6)n3n2)CCCC4)c1 | -96.1% (active)
